Active and inactive are the calls of the source.
Experiments:
[1] = test system: Human papillomavirus type 1a protein E7 (residues 44-93); test: small molecules binding HPV E7 44-93 – biochemical, small-molecule microarray, residues 44-93, 635 nm fluorescence, primary screen (AID 1108); conditions: fluorescence 635 nm, higher = more signal;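 also: E7 fragment applied at 1 µg/mL in TBST for 1 h at 4 C; score combines spot fluorescence with its signal to noise ratio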
[2] = hepatitis C replication reporter changes, two-sided – Huh7 cells, luciferase reporter, HCV replication inhibitor project, primary screen (AID 1109); conditions: Huh7 HCV replicon luciferase reporter, 48 h; higher = more signal;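 also: huh7 hepatoma cells harbouring a luciferase neomycin HCV replicon reporter; luciferase luminescence as measure of HCV replicon replication; test concentration not given here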
[3] = molecular target: Left-right determination factor 2 (Homo sapiens) (UniProt O00292); test: small molecules binding LEFTY2 protein – biochemical, small-molecule microarray, 635 nm fluorescence scan, primary screen (AID 1110); conditions: higher = more signal
[4] = molecular target: Calmodulin-1 (Homo sapiens) (UniProt P0DP23); test: small molecules binding calmodulin-1 with EGTA – biochemical, small-molecule microarray, Cy5-labelled CALM1, profiling panel (AID 1111); conditions: Cy5-CALM1 binding fluorescence, higher = more signal;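 also: labelled calmodulin applied in Tris saline Tween buffer holding calcium plus EGTA and DTT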
[5] = molecular target: Calmodulin-1 (Homo sapiens) (UniProt P0DP23); test: small molecules binding Ca-loaded calmodulin-1 – biochemical, small-molecule microarray, Cy5-labelled CALM1, plus calcium, artefact control for SMM control-protein annotation, profiling panel (AID 1112); conditions: Cy5-CALM1 binding fluorescence, higher = more signal;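 also: score merges spot fluorescence with signal to noise from triplicate slides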
[6] = probe aWnt5a binding to arrayed compounds – biochemical, biotinylated probe, 635/667 nm fluorescence, primary screen (AID 1113); conditions: small-molecule microarray, higher = more signal;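 also: score merges 667 nm fluorescence intensity with signal-to-noise per printed feature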
[7] = probe aShh binding to arrayed compounds – biochemical, biotinylated probe, 635/667 nm fluorescence, primary screen (AID 1114); conditions: small-molecule microarray, higher = more signal;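 also: probe is biotin-labelled aShh protein from a stem cell growth factor screen; measures binding of labelled protein to compounds printed on the slide; score merges feature fluorescence at 667 nm with signal-to-noise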
[8] = probe aNog binding to arrayed compounds – biochemical, biotinylated probe, 635/667 nm fluorescence, primary screen (AID 1115); conditions: small-molecule microarray, higher = more signal;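 also: probe is biotinylated aNog protein used at 0.15 µg/mL for 1 h at 4 C; z-score combines 667 nm fluorescence of each spot with its signal to noise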
[9] = molecular target: Torsin-1A-interacting protein 1 (Homo sapiens) (UniProt Q5JTV8); test: compound microarray binding of lysate hLAP1 – cell lysate, small-molecule microarray, COS7 lysate, 635/667 nm fluorescence, primary screen (AID 1116); conditions: 635 nm fluorescence, higher = more signal
[10] = molecular target: Alpha-bungarotoxin (Bungarus multicinctus) (UniProt P60615); test: compounds binding labelled alpha-BTX control protein – biochemical, small-molecule microarray, Alexa647 label, 635/667 nm fluorescence, artefact control for SMM control protein annotation, profiling panel (AID 1117); conditions: alpha-BTX-A647 binding fluorescence, higher = more signal
[11] = molecular target: Albumin (Bos taurus) (UniProt P02769); test: compounds binding labelled BSA control protein – biochemical, small-molecule microarray, Alexa647 label, 635/667 nm fluorescence, artefact control for SMM control protein annotation, profiling panel (AID 1118); conditions: BSA-A647 binding, fluorescence 635 nm, higher = more signal;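 also: score merges 667 nm emission intensity and signal-to-noise per printed compound spot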
[12] = probe aXIP binding to arrayed compounds – biochemical, NeuroSMM set, 635/667 nm fluorescence, primary screen (AID 1119); conditions: small-molecule microarray, higher = more signal, called active from +8 up or from −8 down;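 also: probe is the protein aXip251-270 applied at 1 µg/mL to compound-printed slides; binding of probe to printed compounds measured as 667 nm fluorescence plus signal to noise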
[13] = probe aNOTCH3 binding on compound microarray – biochemical, small-molecule microarray, 635/667 nm fluorescence, primary screen (AID 1120); conditions: higher = more signal;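 also: probe is a biotin-tagged antibody raised against NOTCH3 rather than NOTCH3 protein; score merges spot fluorescence near 667 nm with spot signal to noise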
[14] = probe aNOTCH2 binding on compound microarray – biochemical, small-molecule microarray, 635/667 nm fluorescence, primary screen (AID 1121); conditions: higher = more signal;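 also: score merges feature fluorescence read at 667 nm with its signal to noise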
[15] = molecular target: Carbonic anhydrase 2 (Homo sapiens) (UniProt P00918); test: compounds binding carbonic anhydrase 2 – biochemical, small-molecule microarray, Alexa647-labelled CAII, profiling panel (AID 1122); conditions: CAII-A647 binding fluorescence, higher = more signal
[16] = COS7 lysate on small-molecule microarray, probe aHis, 635 nm (AID 1123); conditions: COS7 cell lysate, fluorescence, higher = more signal;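 also: z-score combines 667nm fluorescence intensity with signal-to-noise per printed compound spot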
[17] = probe aLAP1 signal on lysate-treated microarray – cell lysate, small-molecule microarray, COS7 lysate, primary screen (AID 1124); conditions: probe aLAP1, fluorescence, higher = more signal;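 also: lysate comes from COS7 cells expressing LAP1 and is applied at 0.3 µg/mL; score merges spot fluorescence near 667 nm with signal-to-noise over triplicate slides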
[18] = test system: Sam68 (KHDRBS1); test: compounds binding KHDRBS1 protein – biochemical, small-molecule microarray, 635 nm fluorescence, primary screen (AID 1125); conditions: higher = more signal;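 also: score merges 667 nm channel intensity with signal to noise over triplicate slides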
[19] = test system: Chordin-like protein 2 (CHRDL2); test: compounds binding chordin-like 2 – biochemical, small-molecule microarray, 635 nm fluorescence, primary screen (AID 1126); conditions: fluorescence 635 nm, higher = more signal;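 also: printed compound slides probed with Chrdl2 protein at 4 µg/mL for 1 h at 4 C; score merges 667 nm emission intensity with signal to noise over three replicate slides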
[20] = molecular target: Concanavalin-A (Canavalia ensiformis) (UniProt P02866); test: compounds binding concanavalin A lectin – biochemical, small-molecule microarray, Alexa647 label, 635 nm, artefact control for SMM control protein annotation, primary screen (AID 1127); conditions: ConA-A647 binding fluorescence, higher = more signal;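 also: z combines 667 nm emission intensity with signal-to-noise across three replicate slides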
Chain of Concanavalin-A (Canavalia ensiformis) (P02866 whole entry, looked up): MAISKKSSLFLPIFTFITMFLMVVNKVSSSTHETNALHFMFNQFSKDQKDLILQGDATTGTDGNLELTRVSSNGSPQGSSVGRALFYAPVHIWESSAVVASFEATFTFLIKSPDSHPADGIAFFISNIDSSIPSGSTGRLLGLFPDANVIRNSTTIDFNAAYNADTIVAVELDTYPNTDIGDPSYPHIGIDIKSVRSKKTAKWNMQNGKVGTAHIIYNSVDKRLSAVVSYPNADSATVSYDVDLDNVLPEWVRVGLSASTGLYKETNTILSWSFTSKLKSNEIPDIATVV

Chain of Alpha-bungarotoxin (Bungarus multicinctus) (P60615 whole entry, looked up): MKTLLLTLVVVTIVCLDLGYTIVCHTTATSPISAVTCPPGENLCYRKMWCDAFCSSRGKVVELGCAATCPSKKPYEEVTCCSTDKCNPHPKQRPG
Chain of Albumin (Bos taurus) (P02769 whole entry, looked up): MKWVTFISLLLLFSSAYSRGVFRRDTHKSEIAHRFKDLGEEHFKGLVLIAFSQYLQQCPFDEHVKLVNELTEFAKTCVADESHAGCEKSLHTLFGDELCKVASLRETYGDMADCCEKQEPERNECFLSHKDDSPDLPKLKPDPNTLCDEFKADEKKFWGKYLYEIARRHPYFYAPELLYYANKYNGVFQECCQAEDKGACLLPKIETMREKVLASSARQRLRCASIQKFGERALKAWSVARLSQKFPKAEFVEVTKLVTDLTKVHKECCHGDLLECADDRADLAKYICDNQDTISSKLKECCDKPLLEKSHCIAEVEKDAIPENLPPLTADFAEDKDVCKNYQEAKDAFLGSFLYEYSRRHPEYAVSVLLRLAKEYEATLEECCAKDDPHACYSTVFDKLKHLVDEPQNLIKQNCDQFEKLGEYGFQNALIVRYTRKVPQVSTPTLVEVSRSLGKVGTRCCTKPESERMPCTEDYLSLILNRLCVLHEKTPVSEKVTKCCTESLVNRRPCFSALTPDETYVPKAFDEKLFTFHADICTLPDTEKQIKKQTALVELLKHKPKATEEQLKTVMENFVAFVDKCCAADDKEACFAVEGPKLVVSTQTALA
Chain of Torsin-1A-interacting protein 1 (Homo sapiens) (Q5JTV8 whole entry, looked up): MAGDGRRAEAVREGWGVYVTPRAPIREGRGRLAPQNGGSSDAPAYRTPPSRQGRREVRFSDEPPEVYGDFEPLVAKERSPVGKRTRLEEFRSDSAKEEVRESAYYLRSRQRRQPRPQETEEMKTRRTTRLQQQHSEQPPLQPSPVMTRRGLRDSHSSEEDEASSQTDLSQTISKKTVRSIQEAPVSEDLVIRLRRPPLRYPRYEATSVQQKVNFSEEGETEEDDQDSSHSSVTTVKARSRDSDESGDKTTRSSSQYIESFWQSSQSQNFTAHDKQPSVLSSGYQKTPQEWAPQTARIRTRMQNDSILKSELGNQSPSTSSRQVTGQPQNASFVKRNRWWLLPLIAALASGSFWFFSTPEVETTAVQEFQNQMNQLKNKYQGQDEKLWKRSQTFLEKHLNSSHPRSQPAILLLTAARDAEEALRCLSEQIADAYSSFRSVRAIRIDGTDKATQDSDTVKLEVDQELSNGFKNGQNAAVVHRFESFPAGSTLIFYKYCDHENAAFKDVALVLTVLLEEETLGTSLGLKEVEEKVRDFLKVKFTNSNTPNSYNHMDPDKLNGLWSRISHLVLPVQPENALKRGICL
Chain of Left-right determination factor 2 (Homo sapiens) (O00292 whole entry, looked up): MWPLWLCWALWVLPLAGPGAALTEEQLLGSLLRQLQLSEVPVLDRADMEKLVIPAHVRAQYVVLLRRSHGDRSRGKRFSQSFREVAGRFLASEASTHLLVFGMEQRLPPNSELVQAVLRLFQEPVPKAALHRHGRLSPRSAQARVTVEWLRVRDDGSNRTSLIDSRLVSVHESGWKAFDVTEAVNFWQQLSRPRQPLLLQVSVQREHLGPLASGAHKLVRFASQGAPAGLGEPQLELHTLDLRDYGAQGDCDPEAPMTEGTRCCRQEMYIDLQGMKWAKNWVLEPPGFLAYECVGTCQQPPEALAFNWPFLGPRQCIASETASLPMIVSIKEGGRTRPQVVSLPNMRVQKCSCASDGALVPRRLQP

| SMILES | composite z-score [1] | z-score [2] | composite z-score [3] | composite z-score [4] | composite z-score [5] | composite z-score [6] | composite z-score [7] | composite z-score [8] | composite z-score [9] | composite z-score [10] | composite z-score [11] | composite Z-score [12] | composite z-score [13] | composite z-score [14] | composite z-score [15] | composite z-score [16] | composite z-score [17] | composite z-score [18] | composite z-score [19] | composite z-score [20] |
| --- | --- | --- | --- | --- | --- | --- | --- | --- | --- | --- | --- | --- | --- | --- | --- | --- | --- | --- | --- | --- |
| Cn1c(=O)n2n(c1=O)[C@H]1[C@H](O)[C@@H]3O[C@@H]3C(=NOCc3ccccc3)[C@H]1CC2 | 0.729 | -1.28 | -0.0238 | -0.17 | 0.33 | -0.232 | -0.0339 | -0.0524 | -0.0588 | 0.0868 | 0.0494 | -0.054 (inactive) | -0.112 | -0.14 | 0.487 | 0.444 | -0.0493 | 0.557 | -0.37 | -0.136 |
| CC(C)(C)N1C(=O)[C@H]2[C@H]3[C@H](O)C=CC(=O)[C@@H]3CC[C@H]2C1=O | 0.264 | 0.133 | 0.296 | 0.0361 | -0.586 | -0.13 | 0.0121 | 0.0637 | -0.288 | 0.0991 | -0.161 | 0.913 (inactive) | -0.0584 | 0.0098 | -0.0943 | -0.463 | 0.632 | -0.0221 | 0.311 | 0.607 |
| CC(CCN1CCc2nc(-c3ccccc3)c(-c3ccccc3)cc2C1)=NOC[C@@H](O)COCc1ccco1 | 0.58 | -1.11 | 0.718 | -0.216 | -0.625 | -0.0346 | 0.0048 | -0.0524 | 0.323 | 0.365 | 0.148 | 0.0366 (inactive) | 0.062 | -0.153 | 0.0111 | 0.197 | -0.202 | 1.08 | 1.03 | 0.501 |
| COC(=O)[C@@H]1CC[C@H](C)[C@@H](c2ccc(C)cc2)N1C(=O)c1ccc(C=NO[C@H](C)c2cn([C@H](CO)Cc3ccccc3)nn2)cc1 | 0.671 | -2.17 | 0.776 | 3.17 | -0.139 | -0.124 | 0.191 | -0.0318 | 0.462 | 0.0997 | 0.279 | 0.402 (inactive) | 0.217 | 0.111 | 0.233 | -0.141 | 0.452 | 1.02 | 0.684 | 0.653 |
| CO[C@@H]1C=CCC(=O)N[C@@H](C)C(=O)OC[C@@H](OC)[C@H](C)CCCC(=O)OC[C@H]1C | -2.89 | -1.41 | 1.41 | -1.23 | -2.04 | -0.0694 | -0.206 | -0.345 | 0.95 | -0.11 | -0.555 | -0.31 (inactive) | 0.0854 | -0.208 | -1.01 | -1.96 | 0.173 | -0.248 | 1.53 | -0.997 |
| COC(=O)CC=C[C@@H](C)[C@@H]1C=C[C@H](O)[C@@H](CO)O1 | 0.0429 | -0.0733 | 0.43 | 0.367 | -0.818 | -0.154 | 0.647 | -0.546 | 0.297 | -0.139 | 0.0642 | 0.0543 (inactive) | -0.364 | -0.0717 | -0.184 | 0.189 | -0.171 | -0.111 | 0.951 | -0.379 |
| CO[C@@H]1COC(=O)CC=C[C@H](C)[C@H](OC)COC(=O)[C@H](C)NC(=O)CC=C[C@H]1C | -0.724 | 1.39 | 0.965 | -0.981 | -2.34 | -0.0145 | 0.479 | -0.368 | -0.242 | -0.592 | -0.837 | 1.11 (inactive) | -0.0043 | -0.118 | -0.481 | -0.448 | -0.134 | 0.786 | 0.896 | -1.76 |
| CC(=O)OC[C@H]1O[C@H](C#Cc2ccccc2)C=C[C@@H]1OC(C)=O | -0.234 | -2.92 | 0.711 | -0.376 | -0.449 | -0.119 | -0.124 | 0.115 | 0.288 | -0.686 | 0.243 | -0.005 (inactive) | -0.0328 | -0.136 | 0.0239 | 0.214 | 0.17 | 0.182 | 0.965 | -0.0189 |
| CO[C@@H]1COC(=O)CC=C[C@@H](C)[C@H](OC)COC(=O)[C@@H](C)COC(=O)CC=C[C@H]1C | -0.82 | 0.0811 | 0.889 | -0.618 | -1.59 | -0.237 | -0.0553 | -0.284 | 0.263 | -0.864 | -0.797 | 0.0068 (inactive) | -0.055 | -0.124 | -0.679 | -0.824 | -0.0936 | -0.983 | 1.47 | -0.423 |
| CC(=O)O[C@H]1C2=CO[C@H](C)[C@H]3[C@H]4C5=C([C@H](O)[C@H]6O[C@H]6C5=O)[C@H](OC4C)[C@@]23C(=O)[C@@H]2O[C@@H]21 (stereo not given in full) | -0.361 | -4.68 | 0.384 | -0.935 | -0.994 | 0.0108 | 0.0804 | 0.262 | 0.963 | -1.03 | 0.767 | 0.719 (inactive) | 0.0836 | -0.0357 | 0.357 | 0.249 | 0.228 | 0.583 | 0.0249 | -0.185 |
| COC(=O)CC=C[C@@H](C)[C@@H](C=NO[C@@H]1O[C@H](COC(C)=O)[C@@H](OC(C)=O)[C@H](OC(C)=O)[C@H]1OC(C)=O)OC | -0.428 | -1.57 | 0.499 | -0.937 | -1.48 | -0.175 | -0.309 | -0.249 | -0.461 | -0.463 | 0.216 | -0.421 (inactive) | 0.0303 | -0.0294 | -0.605 | -0.152 | 0.124 | 0.702 | -0.0703 | -1.33 |
| O=C(NN=C1C[C@@H](O)[C@@H](O)[C@@H]2[C@@H]3C(=O)N(C4CCCCC4)C(=O)[C@@H]3CC[C@H]12)OCc1ccccc1 | -0.342 | -2.03 | 0.393 | -0.202 | 0.454 | -0.0051 | -0.542 | 0.0014 | 0.26 | 0.273 | 0.885 | -0.229 (inactive) | 0.273 | 0.179 | 0.0928 | 0.206 | 0.947 | -0.337 | 0.209 | -0.465 |
| Cc1cc2c(nc1C)CCCCN2CC(C)ON=C[C@@H](C)[C@H](OCc1ccccc1)C(C)C (stereo not given in full) | -0.683 | -3.07 | -0.684 | -1.4 | -0.987 | -0.224 | -0.214 | -0.415 | -1.16 | -0.916 | -0.256 | -0.77 (inactive) | -0.545 | -0.237 | -0.523 | -0.602 | -0.708 | -0.465 | -2.12 | -1.34 |
| CCOC(=O)[C@H](Cc1ccccc1)NC(=O)CCC1CC(OC(=O)NCCc2ccc(F)cc2)CC2(CCCC(COC(=O)NCCc3ccccc3OC)O2)O1 (stereo not given in full) | 1.37 | -1.19 | 0.515 | 0.63 | -0.403 | -0.0236 | 0.0278 | -0.285 | 0.705 | 0.473 | 0.667 | -0.449 (inactive) | -0.0984 | -0.14 | 0.303 | 1.46 | 0.854 | 1.12 | 0.405 | 1.09 |
| CCCNC(=O)OC[C@H]1O[C@H](CCON=C(C)CCN2CCc3nc(CC)c(CC)cc3C2)C=C[C@@H]1Oc1ccc(OC)cc1 | -0.263 | -3.27 | 0.223 | -0.254 | -0.875 | -0.034 | -0.154 | -0.4 | 0.345 | 0.381 | 0.322 | 0.0421 (inactive) | 0.105 | -0.14 | -0.164 | 0.176 | 0.0186 | 0.285 | -0.0024 | 0.0004 |

Source: PubChem BioAssay
